# Assay results published in PubChem BioAssay (NCATS).
# Results filed as inconclusive are left out. The source made the active and inactive calls. Calls come from the whole dose curve; as a rule, active = well fitted inhibition curve with a large enough effect; inconclusive = small, poorly fitted or top-dose-only effect; inactive = flat fitted curve, though single readings scatter.
# Test system: HACAT
# Assay: qHTS assay to identify novel small-molecules to repurpose for Merkel cell carcinoma treatment (AID 1296009); note: nearly all actives have a fitted effect of over 60% in size
# Conditions: MCC and control cell lines, CellTiter-Glo viability, 72 h; at 44.8 µM (top of the series) unless noted
# In short: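 Luminescence from CellTiter-Glo, read 10 min after addition at room temperature, reported viability following a 72 hr, 37 degree celsius treatment with NPC or MIPE compounds in titration; values normalized to plate controls.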
row,SMILES,outcome
1,C[C@@H]1C(=O)O[C@H]2CC34[C@H]5C[C@@H](C(C)(C)C)C36[C@H](OC(=O)[C@@H]6O)O[C@@]4(C(=O)O5)[C@]21O (stereo partly drawn),inactive
2,COc1cc(C)c(C=CC(C)=CC=CC(C)=CC(=O)O)c(C)c1C,inactive
3,CC(=O)N1CCN(c2ccc(OCc3nn(C)c(C)c3-c3cccc4c(CCCOc5cccc6ccccc56)c(C(=O)O)n(Cc5cccnc5)c34)cc2)CC1,inactive
4,CC(=O)C1=C(O)C=C2Oc3c(C(C)=O)c(O)c(C)c(O)c3C2(C)C1=O (stereo not drawn),inactive
5,C=Cc1c(C)c2cc3nc(cc4[nH]c(cc5nc(cc1[nH]2)C(C)=C5CCC(=O)O)c(CCC(=O)OC)c4C)[C@@]1(C)C3=CC=C(C(=O)OC)[C@H]1C(=O)OC,inactive
6,NC[C@H]1O[C@H](O[C@H]2[C@@H](O)[C@@H](O[C@H]3O[C@H](CO)[C@@H](O)[C@H](N)[C@@H]3O)[C@H](N)C[C@@H]2N)[C@H](N)C[C@H]1O,inactive
7,O=C1NC(=O)[C@@H](c2cn3c4c(cccc24)CCC3)[C@H]1c1c[nH]c2ccccc12,inactive
8,C[C@H](NC(=O)Cc1cc(F)cc(F)c1)C(=O)N[C@H](C(=O)OC(C)(C)C)c1ccccc1,inactive
9,C[N+]1(C)[C@@H]2C[C@@H](OC(=O)C(O)(c3cccs3)c3cccs3)C[C@H]1[C@@H]1O[C@@H]12,inactive
10,C=C1C[C@@]2(O)O[C@@]3(C[C@H]2C(C)C)[C@H](C)CC[C@H]13,inactive
11,O=C(c1ccc(F)cc1)N1CCC[C@H](c2nc(-c3ccc(F)cc3)no2)C1,inactive
12,O=C(O)[C@H](CC(=O)N1C[C@@H]2CCCC[C@H]2C1)Cc1ccccc1,inactive
13,COc1ccc([C@@H]2CNC(=O)C2)cc1OC1CCCC1,inactive
